ChEMBL document CHEMBL4303122, “Identification of potential treatments for COVID-19 through artificial intelligence-enabled phenomic analysis of human cells infected with SARS-CoV-2” (2020)
The full ranking holds about 1,600 compounds; the median of “Hit score” is about 0.13, and the highest 2% start at about 0.46. The full list was thinned out, with the highest values kept by preference. *1 amine or outer side, *2 acyl side, *3 side chain or, on linkers, in order; H or OH if unused. Where a SMILES comes first, the peptide text is derived from it. Bridges are numbered along the chain shown (N, C = ends). [ ]: non-standard residue; d: D form. The star is where a group is joined. pTerphenylCO(4''-OnC5H11) = CCCCCOc1ccc(-c2ccc(-c3ccc(C(=O)*)cc3)cc2)cc1; Orn(4R-OH,5R-OH) = O=C([C@H](C[C@@H](O)[C@@H](O)N[*:3])N[*:1])[*:2]; hTyr(3S-OH,4S-OH) = N[C@H](C(=O)O)[C@H](O)[C@@H](O)c1ccc(O)cc1; Pro(3S-OH,4S-Me) = C[C@H]1CN[C@H](C(=O)O)[C@H]1O; Hyp = O=C(O)[C@@H]1C[C@@H](O)CN1

What follows are compounds tested on SARS-CoV-2 (assay: Antiviral activity against SARS-CoV-2 (USA-WA1/2020 strain) measured by imaging in HRCE cells at MOI 0.4 after 96 hrs (reported as hit score from 0-1 for on-disease vs off-disease activity: scores >0.6 considered hits)).
Assay type: functional, Homo sapiens

For `C[C@H](O)[C@H](O)[C@H]1CNc2nc(N)[nH]c(=O)c2N1` [SAPROPTERIN], which Hit score is on record?
The Hit score was 0.04545.

With `CC[C@]1(O)C[C@@H]2CN(CCc3c([nH]c4ccccc34)[C@@](C(=O)OC)(c3cc4c(cc3OC)N(C)[C@H]3[C@@](O)(C(=O)OC)[C@H](OC(C)=O)[C@]5(CC)C=CCN6CC[C@]43[C@@H]65)C2)C1` [VINBLASTINE] as the compound, how does the Hit score read?
The Hit score was 0.2235.

Which Hit score does the source give for `C[C@H]1[C@H](OC(=O)CCC(=O)O)O[C@@H]2O[C@@]3(C)CC[C@H]4[C@H](C)CC[C@@H]1[C@@]24OO3` [ARTESUNATE] here?
Its Hit score is 0.2142.

`C=C1CC[C@H](O)C/C1=C/C=C1\CCC[C@]2(C)[C@@H]([C@H](C)CC[C@@H](O)C(C)(C)O)CC[C@@H]12` [SECALCIFEROL] was tested. Which Hit score did it give?
Its Hit score is 0.3632.

`C[C@H](/C=C/[C@H](C)C(C)(C)O)[C@H]1CC[C@H]2/C(=C/C=C3C[C@@H](O)C[C@H](O)C3)CCC[C@]12C` [PARICALCITOL] was tested. Which Hit score did it give?
Its Hit score is 0.5764.

For `CCC(=O)NC[C@@H]1C[C@H]1c1cccc2c1CCO2` [TASIMELTEON], which Hit score is on record?
Its Hit score is 0.1536.

How did the Hit score turn out when `O=P(O)(O)C(Sc1ccc(Cl)cc1)P(=O)(O)O` [TILUDRONIC ACID] was run?
The Hit score was 0.04613.

How did the Hit score turn out when `COc1cc(C)c2c(Oc3cccc(C(F)(F)F)c3)c(OC)cc(NC(C)CCCN)c2n1.O=C(O)CCC(=O)O` (stereo not drawn) [TAFENOQUINE SUCCINATE] was run?
Its Hit score is 0.101.

How did the Hit score turn out when `C=CC[N+]1([C@H]2C[C@H]3[C@@H]4CC[C@H]5C[C@H](O)[C@@H](N6CCOCC6)C[C@]5(C)[C@H]4CC[C@]3(C)[C@H]2OC(C)=O)CCCC1` [ROCURONIUM] was run?
The Hit score was 0.1086.

How did the Hit score turn out when `CCCCCOc1ccc(-c2ccc(-c3ccc(C(=O)N[C@H]4C[C@@H](O)[C@@H](O)NC(=O)[C@@H]5[C@@H](O)[C@@H](C)CN5C(=O)[C@H]([C@@H](C)O)NC(=O)[C@H]([C@H](O)[C@@H](O)c5ccc(O)cc5)NC(=O)[C@@H]5C[C@@H](O)CN5C(=O)[C@H]([C@@H](C)O)NC4=O)cc3)cc2)cc1` [ANIDULAFUNGIN] ({pTerphenylCO(4''-OnC5H11)}-[Orn(4R-OH,5R-OH)]T[Hyp][hTyr(3S-OH,4S-OH)]T[Pro(3S-OH,4S-Me)]; lactam 1-C) was run?
Its Hit score is 0.1907.

For `Cl.OC[C@H]1NC[C@@H](O)[C@@H](O)[C@@H]1O`, which Hit score is on record?
The Hit score was 0.1457.

For `CCCCc1nc(Cl)c(C(=O)O)n1Cc1ccc(-c2ccccc2-c2nn[nH]n2)cc1` [CARBOXYLIC ACID METABOLITE], which Hit score is on record?
Its Hit score is 0.01747.

With `Clc1ccc(C(OCCN2CCCCC2)c2ccccc2)cc1` (stereo not drawn) [CLOPERASTINE] as the compound, how does the Hit score read?
The Hit score was 0.5618.

How did the Hit score turn out when `Cc1ccc(/C=C2/C(=O)C3(C)CCC2C3(C)C)cc1` (stereo not drawn) [ENZACAMENE] was run?
Its Hit score is 0.1975.

Which Hit score does the source give for `C=CCOc1ccccc1OCC(O)CNC(C)C` (stereo not drawn) [OXPRENOLOL] here?
Its Hit score is 0.08363.

With `CC[C@H]1[C@@H](O)[C@@H]2[C@H](CC[C@]3(C)[C@@H]([C@H](C)CCC(=O)O)CC[C@@H]23)[C@@]2(C)CC[C@@H](O)C[C@@H]12` [OBETICHOLIC ACID] as the compound, how does the Hit score read?
Its Hit score is 0.5073.

Which Hit score does the source give for `CCCC[C@H](NC(=O)[C@@H]1[C@@H]2[C@H](CN1C(=O)[C@@H](NC(=O)NC1(CS(=O)(=O)C(C)(C)C)CCCCC1)C(C)(C)C)C2(C)C)C(=O)C(=O)NC1CC1` here?
The Hit score was 0.1004.

Which Hit score does the source give for `C=C1[C@H](CO)[C@@H](O)C[C@@H]1n1cnc2c(=O)[nH]c(N)nc21.O` here?
The Hit score was 0.1346.

With `CN(C)C(=O)c1cc2cnc(Nc3ccc(N4CCNCC4)cn3)nc2n1C1CCCC1` [RIBOCICLIB] as the compound, how does the Hit score read?
Its Hit score is 0.1227.

`C=C1/C(=C\C=C2/CCC[C@]3(C)[C@@H]([C@H](C)OCCC(C)(C)O)CC[C@@H]23)C[C@@H](O)C[C@@H]1O` [MAXACALCITOL] was tested. Which Hit score did it give?
Its Hit score is -0.1282.

`CCC(c1ccccc1)c1c(O)c2ccccc2oc1=O` (stereo not drawn) [PHENPROCOUMON] was tested. Which Hit score did it give?
The Hit score was 0.1829.

How did the Hit score turn out when `CC(C)CN(C[C@@H](O)[C@H](Cc1ccccc1)NC(=O)O[C@H]1CO[C@H]2OCC[C@H]21)S(=O)(=O)c1ccc(N)cc1` was run?
Its Hit score is 0.38.

With `CO/N=C(\C(=O)N[C@@H]1C(=O)N2C(C(=O)[O-])=C(C[n+]3cccc4c3CCC4)CS[C@H]12)c1csc(N)n1` [CEFPIROME] as the compound, how does the Hit score read?
Its Hit score is 0.1204.

`C[C@H](CCC(=O)O)[C@H]1CC[C@H]2[C@@H]3[C@H](O)C[C@@H]4C[C@H](O)CC[C@]4(C)[C@H]3C[C@H](O)[C@]12C` [CHOLIC ACID] was tested. Which Hit score did it give?
The Hit score was 0.1604.

`Cc1cc(-c2ccc(/N=N/c3ccc4c(S(=O)(=O)[O-])cc(S(=O)(=O)[O-])c(N)c4c3O)c(C)c2)ccc1/N=N/c1ccc2c(S(=O)(=O)[O-])cc(S(=O)(=O)[O-])c(N)c2c1O.[Na+].[Na+].[Na+].[Na+]` [EVANS BLUE] was tested. Which Hit score did it give?
Its Hit score is 0.2486.

How did the Hit score turn out when `CC(=O)O[C@H]1C[C@@H]2CC[C@@H]3[C@H](CC[C@@]4(C)[C@H]3C[C@H]([N+]3(C)CCCCC3)[C@@H]4OC(C)=O)[C@@]2(C)C[C@@H]1[N+]1(C)CCCCC1` [PANCURONIUM] was run?
Its Hit score is 0.09762.

`O=C(O)CCC/C=C\CC1C(O)CC(O)C1/C=C/C(O)COc1cccc(Cl)c1` (stereo not drawn) [CLOPROSTENOL] was tested. Which Hit score did it give?
The Hit score was -0.03107.

How did the Hit score turn out when `Cc1ccc(/C=C2\CNC/C(=C\c3ccc(C)cc3)C2=O)cc1.Cl` was run?
The Hit score was 0.05741.

Which Hit score does the source give for `C[C@H]1C[C@@H]2[C@H]([C@@H](O)C[C@@]3(C)[C@H]2CC[C@]3(O)C(=O)CO)[C@@]2(C)C=CC(=O)C=C12` [METHYLPREDNISOLONE] here?
The Hit score was 0.1629.

Which Hit score does the source give for `CCOC(=O)CSCCC1NC(C(=O)O)CS1` (stereo not drawn) [LETOSTEINE] here?
Its Hit score is 0.08225.

Which Hit score does the source give for `COc1ccc(CCNCC(O)COc2cccc(C)c2)cc1OC` (stereo not drawn) [BEVANTOLOL] here?
The Hit score was 0.3675.

`C#Cc1cccc(Nc2ncnc3cc4c(cc23)OCCOCCOCCO4)c1` [ICOTINIB] was tested. Which Hit score did it give?
The Hit score was 0.1043.

How did the Hit score turn out when `C=CCc1ccccc1OCC(O)CNC(C)C` (stereo not drawn) [ALPRENOLOL] was run?
Its Hit score is 0.3773.

`CC(C)(CO)c1cc2cc(NC(=O)C3(c4ccc5c(c4)OC(F)(F)O5)CC3)c(F)cc2n1C[C@@H](O)CO` [TEZACAFTOR] was tested. Which Hit score did it give?
Its Hit score is 0.1873.

`CC(C)(C)NCC(O)COc1ccc(NC(=O)NC2CCCCC2)cc1` (stereo not drawn) [TALINOLOL] was tested. Which Hit score did it give?
Its Hit score is 0.1441.

`COc1ccc(-c2cc(=O)c3c(O)c(OC)c(O)cc3o2)cc1OC` [EUPATILIN] was tested. Which Hit score did it give?
Its Hit score is 0.2352.

Which Hit score does the source give for `CO/N=C(\C(=O)N[C@@H]1C(=O)N2C(C(=O)OCOC(=O)C(C)(C)C)=C(C)CS[C@H]12)c1csc(N)n1` here?
The Hit score was 0.2495.

`N#C[C@@]1(c2ccc3c(N)ncnn23)O[C@H](CO)[C@@H](O)[C@H]1O` [GS-441524] was tested. Which Hit score did it give?
The Hit score was 0.865.

How did the Hit score turn out when `CCC(C)(Oc1ccc(C2(c3ccc(OC(C)(CC)C(=O)O)cc3)CCCCC2)cc1)C(=O)O` (stereo not drawn) [CLINOFIBRATE] was run?
The Hit score was 0.1194.

For `O=C(O)c1cccc(-c2noc(-c3ccccc3F)n2)c1`, which Hit score is on record?
Its Hit score is 0.2151.

For `OCCOCCN1CCN(C(c2ccccc2)c2ccc(Cl)cc2)CC1` (stereo not drawn) [HYDROXYZINE], which Hit score is on record?
Its Hit score is 0.00308.

`C=C1/C(=C\C=C2/CCC[C@]3(C)[C@@H]([C@H](C)/C=C/[C@H](C)C(C)C)CC[C@@H]23)C[C@@H](O)C[C@@H]1O` [DOXERCALCIFEROL] was tested. Which Hit score did it give?
Its Hit score is 0.4621.

With `CCOC(=O)[C@H]1O[C@@H]1C(=O)N[C@@H](CC(C)C)C(=O)NCCC(C)C` [ALOXISTATIN] as the compound, how does the Hit score read?
The Hit score was 0.7896.

With `O=C(O[C@H]1C[C@H]2CC[C@@H](C1)[N+]21CCCC1)C(O)(c1ccccc1)c1ccccc1` [TROSPIUM] as the compound, how does the Hit score read?
Its Hit score is 0.08693.

How did the Hit score turn out when `CCCN[C@@H]1CCc2nc(N)sc2C1` [DEXPRAMIPEXOLE] was run?
The Hit score was 0.07275.

With `COC(=O)c1ccc2c(c1)NC(=O)/C2=C(\Nc1ccc(N(C)C(=O)CN2CCN(C)CC2)cc1)c1ccccc1` [NINTEDANIB] as the compound, how does the Hit score read?
The Hit score was 0.1859.

For `Cc1ccc2c(Cl)cc(Cl)c(O)c2n1` [CHLORQUINALDOL], which Hit score is on record?
The Hit score was 0.2863.

For `Nc1nc(=O)c2c([nH]1)NC[C@H](CNc1ccc(C(=O)N[C@@H](CCC(=O)O)C(=O)O)cc1)N2C=O` [LEVOLEUCOVORIN], which Hit score is on record?
Its Hit score is 0.1157.

How did the Hit score turn out when `COc1cc(N2CCC(N3CCN(C)CC3)CC2)ccc1Nc1ncc(Cl)c(Nc2ccccc2P(C)(C)=O)n1` [BRIGATINIB] was run?
The Hit score was 0.1463.

With `OCC(O)COc1cccc2ccccc12` (stereo not drawn) as the compound, how does the Hit score read?
The Hit score was 0.1908.

With `C[C@@H]1CCO[C@H]2Cn3cc(C(=O)NCc4ccc(F)cc4F)c(=O)c(O)c3C(=O)N12` [DOLUTEGRAVIR] as the compound, how does the Hit score read?
Its Hit score is -0.02185.

With `CN(C)C(=O)Oc1cc(OC(=O)N(C)C)cc(C(O)CNC(C)(C)C)c1` (stereo not drawn) [BAMBUTEROL] as the compound, how does the Hit score read?
Its Hit score is 0.1323.

For `CC(COc1ccccc1Cc1ccccc1)N1CCCCC1` (stereo not drawn) [BENPROPERINE], which Hit score is on record?
The Hit score was 0.02777.
